Measurements from PubChem BioAssay AID1159580 (chemical genetic matrix, 2015).
About 2,000 (36%) of roughly 5,500 compounds were called active. Roughly 18% stayed inconclusive and do not appear here. Rule as the data show it: active = normalized growth mostly below about 0.91 (no sharp cut-off); inconclusive = no clear call, values can overlap the other calls; inactive = mostly above about 0.92. Some of the results follow.

Test: chemical genetic growth profiling, strain panel (AID 1159580);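 also: tested at 20 µM; growth read once vehicle control cultures reached saturation at 30 °C; 1 = growth at the plate median or of vehicle wells; lower values mean less growth of the strain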
Settings: growth OD

Measured: normalized growth

COC1=CC(=O)C=C(OC)C1=O
inactive: S. cerevisiae deletion strains, locus YKL009W, strain mrt4, hits give low values 0.956 | S. cerevisiae deletion strains, locus YKL068W, hits give low values 0.972 | S. cerevisiae deletion strains, locus YKL085W, strain MDH1 (second series), hits give low values 0.981 | S. cerevisiae deletion strains, locus YKL085W, strain MDH1, hits give low values 0.981 | S. cerevisiae deletion strains, locus YKL160W, strain elf1, hits give low values 0.971 | S. cerevisiae deletion strains, locus YKL190W, strain CNB1, hits give low values 0.989 | S. cerevisiae deletion strains, locus YKR001C, strain vps1, hits give low values 0.995 | S. cerevisiae deletion strains, locus YKR026C, strain gcn3, hits give low values 0.995 | S. cerevisiae deletion strains, locus YKR091W, strain srl3, hits give low values 1 | S. cerevisiae deletion strains, locus YLL001W, strain dnm1, hits give low values 0.996 | S. cerevisiae deletion strains, locus YLL026W, hits give low values 0.991 | S. cerevisiae deletion strains, locus YLL041C, strain sdh2, hits give low values 1.01 | S. cerevisiae deletion strains, locus YLR027C, strain aat2, hits give low values 0.997 | S. cerevisiae deletion strains, locus YLR039C, strain RIC1, hits give low values 0.981 | S. cerevisiae deletion strains, locus YLR058C, strain SHM2, hits give low values 0.988 | S. cerevisiae deletion strains, locus YLR102C, strain apc9, hits give low values 0.982 | S. cerevisiae deletion strains, locus YLR113W, strain HOG1, hits give low values 0.998 | S. cerevisiae deletion strains, locus YLR221C, strain rsa3, hits give low values 1 | S. cerevisiae deletion strains, locus YLR258W, strain gsy2, hits give low values 0.997 | S. cerevisiae deletion strains, locus YLR262C, strain YPT6 (second series), hits give low values 0.946 | S. cerevisiae deletion strains, locus YLR262C, strain YPT6, hits give low values 0.967 | S. cerevisiae deletion strains, locus YLR268W, strain sec22, hits give low values 0.989 | S. cerevisiae deletion strains, locus YLR320W, strain mms22, hits give low values 0.955 | S. cerevisiae deletion strains, locus YLR330W, strain CHS5, hits give low values 0.997 | S. cerevisiae deletion strains, locus YLR342W, strain FKS1 (second series), hits give low values 1.02 | S. cerevisiae deletion strains, locus YLR342W, strain FKS1, hits give low values 0.976 | S. cerevisiae deletion strains, locus YLR357W, strain rsc2, hits give low values 0.99 | S. cerevisiae deletion strains, locus YLR370C, strain arc18, hits give low values 1.01 | S. cerevisiae deletion strains, locus YLR371W, strain rom2, hits give low values 0.989 | S. cerevisiae deletion strains, locus YLR384C, strain iki3, hits give low values 0.986 | S. cerevisiae deletion strains, locus YLR418C, strain cdc73, hits give low values 0.999 | S. cerevisiae deletion strains, locus YML016C, strain PPZ1, hits give low values 0.994 | S. cerevisiae deletion strains, locus YML032C, strain rad52, hits give low values 0.973 | S. cerevisiae deletion strains, locus YML120C, strain ndi1, hits give low values 1.01 | S. cerevisiae deletion strains, locus YML124C, strain tub3, hits give low values 0.987 | S. cerevisiae deletion strains, locus YMR058W, strain fet3, hits give low values 1.02 | S. cerevisiae deletion strains, locus YMR078C, strain ctf18, hits give low values 0.999 | S. cerevisiae deletion strains, locus YMR125W, strain sto1, hits give low values 1.02 | S. cerevisiae deletion strains, locus YMR129W, hits give low values 0.999 | S. cerevisiae deletion strains, locus YMR205C, strain PFK2, hits give low values 0.983 | S. cerevisiae deletion strains, locus YMR223W, strain ubp8, hits give low values 0.993 | S. cerevisiae deletion strains, locus YMR231W, strain pep5, hits give low values 1.01 | S. cerevisiae deletion strains, locus YMR307W, strain GAS1, hits give low values 1.12 | S. cerevisiae deletion strains, locus YNL067W, strain RPL9B, hits give low values 0.997 | S. cerevisiae deletion strains, locus YNL071W, strain lat1, hits give low values 0.989 | S. cerevisiae deletion strains, locus YNL183C, strain NPR1, hits give low values 0.95 | S. cerevisiae deletion strains, locus YNL209W, strain ssb2, hits give low values 0.996 | S. cerevisiae deletion strains, locus YNL233W, strain BNI4, hits give low values 1.02 | S. cerevisiae deletion strains, locus YNL248C, strain rpa49, hits give low values 1.01 | S. cerevisiae deletion strains, locus YNL250W, strain rad50, hits give low values 0.987 | S. cerevisiae deletion strains, locus YNL271C, strain bni1, hits give low values 0.99 | S. cerevisiae deletion strains, locus YNL298W, strain CLA4, hits give low values 0.999 | S. cerevisiae deletion strains, locus YNL307C, strain MCK1, hits give low values 0.992 | S. cerevisiae deletion strains, locus YNL322C, strain KRE1 (second series), hits give low values 0.996 | S. cerevisiae deletion strains, locus YNL322C, strain KRE1, hits give low values 0.993 | S. cerevisiae deletion strains, locus YNR049C, strain mso1, hits give low values 1 | S. cerevisiae deletion strains, locus YNR052C, strain pop2, hits give low values 1.01 | S. cerevisiae deletion strains, locus YOL006C, strain TOP1, hits give low values 1.17 | S. cerevisiae deletion strains, locus YOL012C, strain htz1 0.746 | S. cerevisiae deletion strains, locus YOL147C, strain pex11, hits give low values 0.988 | S. cerevisiae deletion strains, locus YOR001W, strain rrp6, hits give low values 1 | S. cerevisiae deletion strains, locus YOR061W, strain CKA2, hits give low values 0.965 | S. cerevisiae deletion strains, locus YOR069W, strain VPS5, hits give low values 0.991 | S. cerevisiae deletion strains, locus YOR070C, strain gyp1, hits give low values 0.996 | S. cerevisiae deletion strains, locus YOR080W, strain dia2, hits give low values 1.01 | S. cerevisiae deletion strains, locus YOR083W, strain WHI5, hits give low values 0.927 | S. cerevisiae deletion strains, locus YOR106W, strain vam3, hits give low values 0.97 | S. cerevisiae deletion strains, locus YOR136W, strain idh2, hits give low values 0.972 | S. cerevisiae deletion strains, locus YOR144C, strain elg1, hits give low values 0.994 | S. cerevisiae deletion strains, locus YOR184W, strain ser1, hits give low values 0.982 | S. cerevisiae deletion strains, locus YOR231W, strain MKK1, hits give low values 1.01 | S. cerevisiae deletion strains, locus YOR265W, strain rbl2, hits give low values 0.994 | S. cerevisiae deletion strains, locus YOR270C, strain vph1, hits give low values 0.94 | S. cerevisiae deletion strains, locus YOR290C, strain snf2, hits give low values 0.991 | S. cerevisiae deletion strains, locus YOR316C, strain cot1, hits give low values 0.986 | S. cerevisiae deletion strains, locus YPL051W, strain arl3, hits give low values 0.998 | S. cerevisiae deletion strains, locus YPL055C, strain LGE1, hits give low values 1.04 | S. cerevisiae deletion strains, locus YPL078C, strain atp4, hits give low values 0.962 | S. cerevisiae deletion strains, locus YPL106C, strain sse1, hits give low values 0.994 | S. cerevisiae deletion strains, locus YPL240C, strain hsp82, hits give low values 0.991 | S. cerevisiae deletion strains, locus YPL241C, strain CIN2, hits give low values 0.986 | S. cerevisiae deletion strains, locus YPL256C, strain CLN2, hits give low values 1.01 | S. cerevisiae deletion strains, locus YPR119W, strain clb2, hits give low values 0.981 | S. cerevisiae deletion strains, locus YPR141C, strain kar3, hits give low values 0.983 | S. cerevisiae deletion strains, locus YPR163C, strain tif3, hits give low values 1 | S. cerevisiae deletion strains, locus YPR167C, strain met16, hits give low values 0.976 | S. cerevisiae deletion strains, strain wtn01, hits give low values 0.981 | S. cerevisiae strains, strain wild type, hits give low values 1
